# Measured values published in PubChem BioAssay AID624263 (National Center for Advancing Translational Sciences (NCATS), 2012).
# Several values for one entry are separate records, joined by “and”; a condition that tells them apart may be missing. Equal entries are not always repeated. In all, about 410,000 compounds went through this assay and about 820 (0.2%) were called active. Where a call stands in place of a potency, no number is given. Roughly 2% stayed inconclusive and do not appear here. Calls follow the shape of the dose curve; as a rule, active = well fitted activation curve with a large enough effect; inconclusive = small, poorly fitted or top-dose-only effect; inactive = flat fitted curve, though single readings scatter; cell line not stated here. Many of the other results were omitted from the sample, so actives are more common in it than they were. Where a structure was tested more than once in an assay, its records may differ in their call.
# Assay: A Quantitative High throughput Screen to Identify Chemical Modulators of PINK1 Expression; also: nearly all actives have a fitted effect of over 65% in size
# Settings: PINK1 immunofluorescence, high-content cytometry, 24 h; series mostly up to 76.6 µM
# Excerpt: The overall goal of this project is to develop new tools for understanding and treating the mitochondrial basis for neurodegenerative disease such as Parkinson's disease (PD). The PINK1 campaign was developed from recent data pointing towards mitochondrial dysfunction as a major contributor to dopaminergic neuron loss. The discovery of PINK1/Parkin mediated mitophagy has highlighted the potential for mitochondrial quality control as a novel target for therapeutic intervention. […] A second aim of this project is the development of chemical probes to study the mechanics of mitochondrial quality control. As the PINK1/Parkin mitophagy pathway is a relative recent discovery, no specific chemical probes are available that modulate the process. Presently, only crude tools that cause nonspecific mitochondrial damage are available. To advance the understanding of mitophagy, specific, well characterized chemicals that target various steps of mitophagy regulation need to be developed. New chemical probes may have the ability to dynamically manipulate mitophagy in model organisms such as rodents and zebrafish, advancing our understanding of the process in development and disease. This HTS campaign seeks to discover an activator of PINK1 expression by modulation at the level of post-translational processing.
# The PINK1 assay determines the amount and localization of PINK1 protein in a cell using a combination of immunofluorescence and cell staining. The goal of the assay is to determine small molecules that can increase the expression of Pink1 on or inside the cell's mitochondria (ideally without mitochondrial depolarization) using a stable cell line. Since PINK1 protein is rapidly degraded in un-perturbed cells, compounds that induce the enhancement of PINK1 protein expression are identified by determining PINK1 immunofluorescence in conjunction with a mitochondrial, cell, and nuclear marker post fixation. To facilitate rapid high content screening, the primary assay is run in a decision-based HTS mode where compound titration data collected by laser-scanning microplate cytometers is processed and only promising compound series are passed off for high content drill down.
# 1 Add cells to black, clear-bottom, low-base 1536-well plates 6 uL (250 cells/well)
# 2 Incubate in TC incubator (12 hours)
# 3 Pin compounds or DMSO controls 23 nL (5 concentrations per compound set)
# 4 Dispense CCCP to control columns
# 5 Incubate in TC incubator 24 hours
# 6 Aspirate media and fix cells (5 uL of fixative containing nuclear dye)
# 7 Incubate 15 minutes at RT
# 8 Wash in PBSTween (12 uL/well)
# 9 Wash in PBSTriton (12 uL/well)
# 10 Aspirate wash and add Blocking buffer (4 uL/well)
# 12 Aspirate block and add primary antibodies 3.5 (uL/well)
# 13 Incubate 12 hours at 10 degrees C
# 14 Wash in PBSTween-20 two times (12 uL/well)
# 15 Aspirate wash and add secondary antibodies (12 uL/well)
# 17 Wash in PBSTween (12 uL/well)
# 18 Wash in PBSTween with cell stain (12 uL/well)
# 19 Read plates on Acumen EX3 and determine Wells2Cells coordinates
# Potency is read from the fitted curve at half-maximal effect.
row,Compound,Potency
1,O=c1c2ccccc2nc2n1C1(CCCCC1)Cc1ccccc1-2,4.47 µM (active)
2,Cc1ccc(CNC(=O)Nc2nnc([C@H]3C[C@H](O)[C@@H](CO)O3)s2)cc1,inactive
3,O=C(CNS(=O)(=O)c1ccc2ccccc2c1)Nc1ccc(F)c(F)c1F,inactive
4,Cc1nc2cc(NC(=O)[C@@H]3C[C@@H](Sc4ccccn4)CN3Cc3ccccc3C)ccc2s1,inactive
5,N#Cc1ccc[n+](CC(=O)c2ccc(O)c(O)c2)c1,inactive
6,CC(=O)c1ccc(NC(=O)C(C)NCc2ccc(Cl)cc2)cc1 (stereo not drawn),inactive
7,Cn1cccc1C(=O)N1CCC2(CC1)CN(c1cccc(-c3ccccc3)c1)C2,inactive
8,Cc1nn(Cc2ccc(F)cc2)c(C)c1NC(=O)c1cc(CC(C)C)on1,inactive
9,OCC1CCCN(c2nc3cc4c(cc3cc2CNCc2cccs2)OCO4)C1 (stereo not drawn),inactive
10,O=C(Nc1ncc([N+](=O)[O-])s1)C1COc2ccccc2O1 (stereo not drawn),44.7 µM (active)
11,O=C(Nc1nnc(S(=O)(=O)N2CCCCCC2)s1)c1cccc(Br)c1,inactive and 28.2 µM (active)
12,CCCCN(C)c1nnc(NC(=O)Nc2ccc(Br)c(C)c2)s1,inactive
13,CCC1CN(CCNC(=O)c2cccnc2C)Cc2cc(OC)ccc2O1 (stereo not drawn),inactive
14,COc1cc(=O)n2c(c1C(=O)NC(C)c1ccco1)CCN(Cc1cc(C)cc(C)c1)CC2 (stereo not drawn),inactive
15,Cc1c(C(=O)NCC2CCCN(C)C2)cnn1-c1nccc(-c2ccco2)n1 (stereo not drawn),inactive
16,O=C(N/N=C/c1sc(N2CCCCC2)nc1-c1cccs1)c1cccnc1,20 µM (active)
17,O=C(C(=O)N1CCOc2ccc(CN3CCN(Cc4ccccn4)CC3)cc2C1)c1ccccc1,inactive
18,O=Nc1c(O)cc(O)c2ccccc12,inactive
19,CC12CCC(C(=O)N(CCC#N)CCC#N)(CC1=O)C2(C)C (stereo not drawn),5.01 µM (active)
20,OC(COc1ccc(F)cc1Cl)CN1CCc2ccccc2C1 (stereo not drawn),inactive
21,COc1ccc(C2=NOC(C(=O)NCc3ccco3)C2)cc1OC (stereo not drawn),12.6 µM (active)
22,COc1ccc2[nH]cc(CCNc3ncnc4ccc(-c5ccc(C(=O)N(C)C)cc5)cc34)c2c1,inactive
23,Cc1ccc(C)c(NC(=S)NNC(=S)Nc2ccc(C(C)C)cc2)c1,14.1 µM (active)
24,Oc1c(Cl)cc(Cl)c(Cl)c1Cc1c(O)c(Cl)cc(Cl)c1Cl,2.82 µM (active)

row,Compound,Potency
1,COc1cc(=O)n2c(c1C(=O)N(C)Cc1nonc1C)CCN(C(=O)c1ccc(C)cc1C)CC2,inactive
2,COc1ccccc1CNC(=O)C1CCN(c2nc3ccccc3o2)CC1,2.82 µM (active)
3,Cc1ccc(NC(=O)CCCNC(=O)c2ccc(Cl)cc2)cc1S(=O)(=O)N1CCCCC1,inactive
4,CCN(CC)c1ccc(/C=C/c2c(C)cnc3ccc(C)cc23)cc1,inactive
5,C/C=C/NNC(=O)Cc1ccc(OC)cc1,inactive
6,O=C(CNc1cccc(S(=O)(=O)N2CCCCC2)c1)Nc1ccccc1F,inactive
7,O=C(Nc1nnc(S(=O)(=O)N2CCCc3ccccc32)s1)c1cccc(F)c1,inactive
8,CC(=O)N1CCC(N(C(=O)Nc2ccc(Cl)cc2)C(C)C)CC1,inactive
9,O=C(Nc1nnc(S(=O)(=O)N2CCOCC2)s1)c1cccc(Br)c1,inactive
10,O=C(NCC1Cc2cc(F)cc(-c3cnccn3)c2O1)C1COc2ccccc2O1 (stereo not drawn),inactive
11,CCC1CN(CCNC(=O)c2ccsc2)Cc2cc(OC)ccc2O1 (stereo not drawn),inactive
12,Cc1nc2cnc(N3CCNCC3)nc2n(Cc2ccc(F)cc2)c1=O,inactive
13,O=C(N/N=C/c1cccc2cccnc12)[C@H]1C[C@@H]1c1ccccc1,inactive
14,COc1ccc2c(c1)CCc1cnc(-n3ncc(C(=O)NCc4cccnc4)c3C3CC3)nc1-2,inactive
15,CSc1nsc(NC(=O)Nc2ccccc2)n1,22.4 µM (active)
16,Cc1cnc(-n2ncc(C(=O)N3CCN(C(C)C)CC3)c2-c2ccco2)nc1-c1ccc(F)cc1,inactive
17,COc1cc(C)c(CN2CCc3nnc(C(C)NC(=O)c4cccnc4)n3CC2)cc1C (stereo not drawn),inactive
18,Cc1ccc(NC(=O)COC(=O)C2CC2)cc1S(=O)(=O)N1CCOCC1,inactive
19,CC(C)Cc1cc(C(=O)NCCc2ccccc2)no1,inactive
20,COCc1c(C(=O)NC2CCCCC2)cnn1-c1nccc(-c2ccccc2OC)n1,inactive
21,COc1cc(=O)n2c(c1C(=O)NC(C)c1ccco1)CCN(C(=O)c1cn3ccc(C)cc3n1)CC2 (stereo not drawn),inactive
22,CC(C)(C)c1ccc(C(=O)C[n+]2cccc3cc(Cl)ccc32)cc1,inactive
23,Cc1cccc(OCC(O)CN2CCN(S(=O)(=O)c3ccc(C)cc3C)CC2)c1 (stereo not drawn),inactive
24,COc1c2c(cc3occ(-c4ccc5c(c4)OCO5)c(=O)c13)OC(C)(C)C=C2,inactive
